Chronic BCR inh: qHTS Assay to Find Inhibitors of Chronic Active B-Cell Receptor Signaling; 340,000 tested, 0.05% active; ABC-DLBCL IkBa-CBG/CBR reporter, luminescence ratio, 4 h; Potency, µM (titrated, usually from 46.1 µM), inactives show at the highest dose activity change, negative = inhibition, most hits filed as inhibitors; AID 493014, 2011; active means well fitted inhibition curve with a large enough effect in the signal ratio, with a control signal flat, not every such curve was filed as active; inconclusive means small, poorly fitted or top-dose-only effect, or effect the other way, or a change in a side signal; the % refers to the signal ratio;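 further: potency means the concentration at half of the fitted maximal effect; plate controls were basal doxycycline-induced cells for no effect and cells given 10 µM MG132 for full effect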
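Doxycycline induced both beetle luciferases in TMD8 lymphoma cells; IKK-driven degradation limits the IkappaBalpha-fused green signal, while red luminescence normalises for cell number and nonspecific effects. Compounds tested up to 46 uM, 4 hrs.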
Gal4-VP16 FLuc: VP16 counterscreen qHTS for inhibitors of ROR gamma transcriptional activity. Drosophila S2 Gal4-VP16 UAS-luciferase, luminescence, 20 h. Potency, µM (doses to about 53.6 µM), inactives show at the top dose activity, negative = inhibition, usual class: inhibitors. 310,000 tested, 3.5% active;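 further: Gal4-VP16 expression switched on by copper sulfate through the metallothionein promoter; potency means the concentration at half of the fitted maximal effect; on the % scale 0 is the no-effect control and ±100 the full control effect; nearly all actives have a fitted effect of over 50% in size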
RORg inh: qHTS for inhibitors of ROR gamma transcriptional activity; Nuclear receptor ROR-gamma (Mus musculus), P51450; Drosophila S2 Gal4-RORgamma UAS-luciferase reporter, 20 h; Potency, µM (titrated, usually from 53.6 µM), inactives show at the top dose activity change, negative = inhibition, hits mostly inhibitors; 310,000 tested, 5.4% active; AID 2551, 2010; further: potency means the concentration at half of the fitted maximal effect; on the % scale 0 is the no-effect control and ±100 the full control effect; nearly all actives have a fitted effect of over 60% in size
Target sequence (P51450 whole entry, looked up, the tested form may be a part): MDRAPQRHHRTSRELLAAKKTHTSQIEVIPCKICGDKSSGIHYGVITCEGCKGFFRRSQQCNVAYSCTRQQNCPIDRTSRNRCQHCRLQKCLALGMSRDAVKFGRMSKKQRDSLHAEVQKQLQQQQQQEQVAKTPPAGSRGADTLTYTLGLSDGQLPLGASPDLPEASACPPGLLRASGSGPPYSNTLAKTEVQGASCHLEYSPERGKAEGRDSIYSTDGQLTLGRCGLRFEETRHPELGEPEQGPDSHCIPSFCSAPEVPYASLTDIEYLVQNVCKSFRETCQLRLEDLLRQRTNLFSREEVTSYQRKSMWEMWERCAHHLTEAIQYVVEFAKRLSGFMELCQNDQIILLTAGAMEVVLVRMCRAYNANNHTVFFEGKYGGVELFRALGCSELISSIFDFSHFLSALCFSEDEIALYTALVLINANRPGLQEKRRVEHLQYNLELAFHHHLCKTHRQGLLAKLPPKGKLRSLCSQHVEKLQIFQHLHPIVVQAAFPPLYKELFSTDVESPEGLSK
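Luciferase reporter read in Schneider cells carrying Gal4-RORγ (mouse) and UAS-Photinus luciferase; cells given compound 1 h before 700 uM copper sulfate induction, then incubated 20 h at ambient temperature.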
SW480 rereplic: A quantitative high throughput screen for small molecules that induce DNA re-replication in SW480 colon adenocarcinoma cells; SW480 DNA re-replication, Hoechst DNA content imaging, 48 h; Potency, µM (highest dose often 46.1 µM), inactives show at the highest dose re-replication activation, usual class: activators; 340,000 tested, 1.8% active; AID 624297, 2012; further: potency means the concentration at half of the fitted maximal effect; % of control where 0% means no effect; nearly all actives have a fitted effect of over 55% in size
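Compounds, transferred as 23 nL by pin tool, were incubated with cells for 48 hr; DNA content per nucleus was then quantified by Hoechst staining and fluorescence plate imaging.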
MCF10A rereplic: A quantitative high throughput screen for small molecules that induce DNA re-replication in MCF 10a normal breast cells; MCF 10A DNA re-replication, Hoechst nuclear intensity, 48 h; Potency, µM (highest dose often 46.1 µM), without a hit: at the highest dose activity, positive = re-replication, usual class: activators; 350,000 tested, 2.9% active; further: potency means the concentration at half of the fitted maximal effect; % of control where 0% means no effect; nearly all actives have a fitted effect of over 50% in size
Giardia killer: Small Molecules that selectively kill Giardia lamblia: qHTS; activity change, % at 7.66 µM, hits read low; 340,000 tested, 0.15% active; Giardia lamblia trophozoite viability; in the data active means activity change below about -80%; inconclusive means between about -30% and that limit;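 further: parasites exposed to compound for two days anaerobically before the ATP read; on the % scale 0 is the no-effect control and ±100 the full control effect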
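Trophozoite viability was measured as ATP-dependent luminescence, read 15-30 min after reagent addition. Before that, parasites at 100 cells/well were exposed to compounds for 48 h, anaerobically, at 37 deg C.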
Active calls of the source: *; ? = inconclusive; / = no result given. Hits are enriched below; roughly 8.3% of the tested compounds scored in any of these assays. Unless noted, the call rests on the fitted dose curve; in most records, active means well fitted curve in the direction sought with a large enough effect; inconclusive means small, poorly fitted or top-dose-only effect, or another doubt; inactive means no such curve, though single readings can be large; an effect the other way counts as inactive or inconclusive.

SMILES | Chronic BCR inh | Gal4-VP16 FLuc | RORg inh | SW480 rereplic | MCF10A rereplic | Giardia killer
Cc1cc(C)c(S(=O)(=O)Nc2cccc3nsnc23)c(C)c1 | 9.7% | -4.8% | 5.4% | 0.6% | ? | 11.7
Cn1c(OCc2cccnc2)nc2c1c(=O)n(Cc1ccc(Br)cc1)c(=O)n2C | -1.1% | ? | 3.55µM* | -2.2% | 16.3% | -4.1
O/N=C/c1cn(-c2ccccc2)nc1-c1ccc2c(c1)OCCO2 | ? | -3.5% | 39.7% | 26.0% | 16.2% | -9.8
Clc1ccccc1/C=C/c1nc(-c2ccccn2)no1 | ? | ? | 2.51µM* | -4.2% | -0.7% | ?
CC(C)[C@@H]1CC[C@@H](C)c2c(-c3ccccc3)n[nH]c21 | ? | ? | 15.8µM* | 4.6% | ? | -1.7
Cc1ccc(NC(=O)CCn2c(=S)oc3ccccc32)cc1 | 5.3% | -6.3% | 28.0% | 8.2% | -12.5% | 6.6
CCC1C(=O)C(CC)C(c2ccccc2)NC1c1ccccc1 (centres undefined) | 5.2% | 1.3% | 0.282µM* | 19.9% | ? | 6.9
O=C(NC(=S)Nc1ccc(CN2CCOCC2)cc1)c1cccc([N+](=O)[O-])c1 | -5.6% | ? | ? | -9.1% | 1.0% | -1.4
CCOc1cccc(C(=O)NC(=S)Nc2ccc(N3CCN(CC)CC3)cc2)c1 | -1.0% | ? | 11.2µM* | 22.1% | 5.1% | -4.4
O=[N+]([O-])c1ccc(Cl)cc1N1CCCCC1 | -0.5% | 6.1% | -0.2% | ? | 8.6% | 7.6
CCN(CC)S(=O)(=O)c1ccc(C)c(NC(=S)NC2CCCCC2)c1 | -1.7% | ? | 10µM* | 19.3% | 4.5% | -14.7
Cc1ccc(S(=O)(=O)CNC(=S)c2ccc3ccccc3c2)cc1 | ? | ? | 11.2µM* | -0.6% | 18.2% | 6.0
Cn1c(=O)[nH]c(=O)c2c1nc(N1CCCCC1)n2C/C=N/Nc1ccc(C(=O)O)cc1 | ? | ? | 7.08µM* | -12.0% | 2.2% | 29.6
O=C(CCN1CCCCC1)c1ccccc1 | ? | -0.3% | 7.4% | ? | ? | 6.6
CCC(=O)Nc1c(S(=O)(=O)c2ccccc2)c2nc3ccccc3nc2n1C(C)c1ccccc1 (centres undefined) | ? | -1.5% | ? | ? | 20.6µM* | -5.1
O=C1C2C3C=CC(C3)C2C(=O)N1c1ccc(Cc2ccncc2)cc1 (centres undefined) | 1.6% | 22.4µM* | -25.0% | 13.0% | 17.4% | 6.9
CCN(CC)S(=O)(=O)c1cccc(NC(=O)Nc2cccc(C(F)(F)F)c2)c1 | ? | -2.1% | 0.8% | ? | 23.1µM* | 15.3
COc1ccc(O)c(/C=N/Nc2nc(Nc3ccccc3)nc(-n3nc(C)cc3C)n2)c1 | ? | 0.631µM* | 0.631µM* | ? | ? | -6.1
NNC(=O)CS(=O)(=O)CS(=O)(=O)CC(=O)NN | ? | 0.4% | 2.4% | -8.4% | 2.7% | 1.2
O=C(NC1CC(=O)N(c2cccc(F)c2)C1)c1ccc(S(=O)(=O)N2CCCC2)cc1 (centres undefined) | 7.5% | / | / | / | / | /
CN(C)CCCNC1=CC(=O)CC(c2ccccc2)C1 (centres undefined) | -8.1% | -0.4% | 24.7% | -8.7% | -5.6% | -13.1
CNC(=S)N/N=C/c1c(C(=O)OC)cnn1-c1ccc(F)cc1F | ? | ? | 8.91µM* | -64.9% | 6.8% | 18.2
CCOC(=O)c1c(-c2ccc(C)cc2)csc1NC(=O)/C(C#N)=C/c1ccc(O)c(OC)c1 | 1.7% | -18.4% | 31.5% | ? | 20.6µM* | -12.7
O=C(NNC(=S)Nc1ccc(Cl)cc1Cl)c1ccncc1 | ? | 11.2µM* | ? | 4.7% | -2.6% | -2.3
O=S(=O)(Nc1cccc2cccnc12)c1ccccc1O | / | 3.16µM* | 2µM* | / | / | /
CN(C)c1ccc(CNc2nc3ccccc3s2)cc1 | ? | 7.94µM* | 5.01µM* | / | / | /
